# This is a sample that favours compounds with a hit; in the whole collection about 3.4% have one here.
# Vif imaging – HIV Vif inhibition. 340,000 compounds, 0.35% hits. AID 602346. HEK293T cells, Vif self-association by quenched fluorescence, imaging, 24 h. inhibition, % at 7.49 µM; in the data active = inhibition above about 50%, passing the limit was not always enough
# HSF1 activator – increases HSF-1 driven luciferase reporter signal. NIH3T3-HGL HSF-1 luciferase reporter, MG132, 8 h; 100% = twice DMSO control signal. activation, % at 9 µM. 300,000 compounds, 1.7% hits. AID 504408;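 active = mean replicate activation of at least 50% with a set share of replicates each reaching 50%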;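 also: 0% = median of the neutral control wells and 100% = twice that signal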
# HSF1 inh – HSF1 inhibition | NIH3T3-HGL HSE-luciferase, MG132-induced, luminescence 8 h; stronger effect = lower value | activity change, negative = inhibition, % at 7.5 µM (by protocol) | 300,000 compounds, 0.77% hits | AID 2098;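 active = more than half of replicate wells show activity change below -50%, luminescence cut by over half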;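 also: luciferase reports HSF-1 transcriptional activity via heat shock element; 0% = median of DMSO wells and -100% = zero luminescence signal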
# esBAF inh – SWI/SNF esBAF complex inhibition. 350,000 compounds, 2% hits. mouse ES cells, Bmi1-luciferase knock-in reporter, 24 h; 100% = twice the neutral-well signal. reporter increase, % at 12.5 µM; in the data active = activation above about 40%;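 also: 0% = median of the plate's neutral control wells and 100% = double that signal; a rise in the Bmi1 reporter signal indicates esBAF inhibition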
# The depositor's hits bear a star; ? = inconclusive; / = no result given.
SMILES,Vif imaging,HSF1 activator,HSF1 inh,esBAF inh
Clc1ccc(-c2nnc(C3CCCCC3)o2)cc1,6,15,-2,37
CC(C)CNC(=O)c1c(F)c(F)c(F)c(F)c1F,-7,-4,-3,-5
CCCn1c(O)c(N=NC(=O)c2ccco2)c2ccccc21,2,-65,-55*,/
CCc1cc2c(=O)c(-c3nc(C)cs3)coc2cc1O,-3,25,21,48*
Cc1ccc(S(=O)(=O)N(C)C[C@H]2Oc3ccc(NS(=O)(=O)c4ccc(F)cc4)cc3C(=O)N([C@@H](C)CO)C[C@H]2C)cc1,/,/,/,-1
CCOC(=O)c1cccc(NC(=O)CSc2nc(N)cc(N)n2)c1,-2,55*,32,-7
Cc1cc(=O)n2nc(-c3ccc(C(F)(F)F)cc3)sc2n1,/,-76,-70*,9
O=C(C(=O)N1CCOCC1)c1cn(CC(=O)N2CCCCC2)c2ccccc12,-3,-4,1,/
Cc1nnc(SCc2c(Cl)cccc2Cl)s1,-7,7,24,55*
O=C(COc1ccccc1)c1ccccc1,-3,/,/,46*
C[C@H](CO)N1C[C@H](C)[C@@H](CN(C)C(=O)c2ccccc2)OCCCC[C@H](C)Oc2ccc(NC(=O)C3CCCCC3)cc2C1=O,/,/,/,0
CCC(C)n1cnc2c(c1=O)c1nc3ccccc3nc1n2Cc1ccc(OC)cc1 (centres undefined),-11,104*,37,2
N#Cc1c(/N=C/c2ccc(-c3ccccc3C(=O)O)o2)sc2c1CCCC2,-2,-10,1,57*
CCc1cc(C(=O)Nc2ccc(OC)nc2)sc1C,-9,15,24,47*
C[C@@H]1CN([C@H](C)CO)S(=O)(=O)c2ccc(C3=CCCC3)cc2O[C@H]1CN(C)C(=O)c1ccc(F)cc1,/,/,/,1
Cc1cc(NC(=O)/C=C/c2ccc(F)cc2)n(-c2nc3ccccc3[nH]2)n1,-1,46,7,/
O=C(NCC1CCCO1)c1cccc(C(=O)NCC2CCCO2)c1 (centres undefined),9,-2,-3,12
COc1ccccc1C(O)(C(=O)NNc1ccccc1C)c1ccccc1OC,-1,0,2,-1
COc1cccc(C(=O)NCC(=O)N/N=C/c2cccc(OC(=O)c3ccc([N+](=O)[O-])cc3)c2)c1,-1,14,5,/
C[C@@H]1CN([C@H](C)CO)C(=O)c2cc(NC(=O)CCC(F)(F)F)ccc2O[C@@H](C)CCCCO[C@@H]1CN(C)C(=O)Cc1ccccc1,/,/,/,1
COc1cc(/C=N/N(c2ccccc2)c2ccccc2)ccc1O,4,11,8,-6
FC(F)(F)c1cc(-c2ccccc2)nc(N2CCCCCC2)n1,16,38,7,3
O=C(C[C@H]1CC[C@@H]2[C@H](COC[C@H](O)CN2C(=O)C2CC2)O1)NCc1ccncc1,/,/,/,-2
O=C1OC(c2ccc(F)cc2)=N/C1=C\C=C/c1ccccc1,4,-29,-14,/
C/C(=N\Nc1nc(C)cc(-c2ccccc2)n1)c1ccc(O)cc1,-5,0,-7,20
SMILES,Vif imaging,HSF1 activator,HSF1 inh,esBAF inh
COc1ccc(NC(=S)Nc2ncccc2C)c(OC)c1,-8,14,6,48*
O=C(Nc1ccc(Cl)c(Cl)c1)c1ccc2c(c1)OCO2,-4,88*,64,10
CC(C)(C)c1cnnn1-c1ccc(NC(=O)c2ccc3c(c2)OCO3)cc1,/,2,6,44*
Cc1ccc(NC(=O)C2CCN(C(=O)[C@@H]3Cc4ccccc4CN3)CC2)cc1,-7,29,26,54*
COc1ccc(CNC(=O)C(c2ccncc2)N(C(=O)Cc2cccs2)c2ccc(C)cc2)cc1 (centres undefined),3,44,23,130*
COCCn1c(SCc2nc3ccccc3s2)nc2ccccc21,-6,77*,41,104*
Fc1ccc(N2CCN(C(=S)NCc3ccco3)CC2)cc1,-3,11,17,7
COc1ccc(C2=NN(C(C#N)c3ccc(OC)c(OC)c3)C(c3ccccc3)C2)cc1 (centres undefined),4,90*,32,51*
Cc1ccc(S(=O)(=O)CCC(=O)Nc2ccc(Br)cc2)cc1,/,-73,-67*,-18
Cc1noc(C)c1S(=O)(=O)Nc1ccc2c(c1)CC(=O)N([C@H](C)CO)C[C@H](C)[C@@H](CN(C)C(=O)Nc1ccc(C(F)(F)F)cc1)O2,/,/,/,7
CCOc1cc(/C=C\[N+](=O)[O-])ccc1OCC(=O)Nc1ccccc1C,/,-63,-62*,-5
CCOC(=O)C1CCN(C(=O)CCS(=O)(=O)c2ccc3c(c2)CC(C)N3C(=O)CC)CC1 (centres undefined),-2,-71,-62*,/
COc1cc2c(cc1OC)-c1cc(Nc3ccc4c(c3)OCCO4)nc(=O)n1CC2,-6,-75,-72*,-30
Oc1[nH]c2ccccc2c1N=NC(=S)N1CCOCC1,17,87*,56,-5
COc1ccc(NC(=O)Nc2ccc3c(c2)C(=O)N([C@@H](C)CO)C[C@H](C)[C@@H](CN(C)C)OCCCC[C@H](C)O3)cc1,/,/,/,-5
O=C(Nc1nc2ccc(F)cc2s1)c1ccccn1,/,110*,60,/
Cc1occc1C(=O)N/N=C/C1=C(N2CCOCC2)C(=C/c2ccc(Cl)cc2Cl)/CC1,133*,/,/,/
FC(F)Oc1ccc(NC(=S)NC2CCSc3ccccc32)cc1 (centres undefined),-4,11,4,5
Cc1ccc(NC(=O)/C=C/C(=O)O)c([N+](=O)[O-])c1,5,24,13,/
CC(=O)c1ccc(N(C(=O)Cc2c[nH]c3ccccc23)C(C(=O)NC2CCCCC2)c2cccs2)cc1 (centres undefined),-17,32,2,?
COc1cccc(C(=O)Nc2ccc3c(C)cc(=O)oc3c2)c1,2,108*,62,34
O=C(C[C@H]1C=C[C@H](NC(=O)c2cccc(F)c2)[C@@H](CO)O1)Nc1nccs1,/,/,/,-4
CN(C(=O)CSc1ncnc2ccccc12)C1CCCCC1,-2,/,/,86*
O=C(CC12CC3CC(CC(Br)(C3)C1)C2)Nc1nncs1,5,9,6,3
CCOC(=O)C1CCN(S(=O)(=O)c2c(Cl)ccc3nonc23)CC1,9,197*,156,-84
Nc1ccccc1C#Cc1ccc2[nH]ccc2c1,-3,-6,-1,82*
C=C(C)C1CC=C(C)/C(=N/NC(=O)c2ccoc2C)C1 (centres undefined),8,29,11,73*
CC1CCC(NC(=O)c2ccc3c(c2)OCO3)CC1 (centres undefined),-5,?,13,-35
Cc1nnnn1/C(=C\c1ccccc1)C(=O)OCC(=O)NC(C)(C)C,-3,15,27,14
